Data on 83 compounds can be found in PubChem BioAssay AID878 (University of Pittsburgh Molecular Library Screening Center, 2007).

The structures appear in SMILES notation. About 65 (0.03%) of roughly 200,000 compounds were called active. For the sample, actives were picked, then their nearest neighbours and some compounds at random. Values without a mark were called inactive.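 Rule for the calls: active = activation of at least 50% relative to the plate's high and low controls in the primary single-dose screen; inactive = activation below 50%.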

The assay in a line: compounds producing H2O2 with reducing agent – biochemical, NIH compound library profiling, artefact control for MLSCN library redox annotation, primary screen (AID 878).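 Note: compound incubated with DTT at 0.8 mM final as the reducing agent.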 Conditions: DTT-dependent redox cycling H2O2, phenol red/HRP absorbance; at 10 µM; active compounds read high; 100% = 100 µM peroxide control, 0% = buffer.
Take `COc1ccc(CCNC(=O)C(=O)NCc2ccccc2C)cc1OC`: the activation was -0.24%.

As to `O=C(c1cccs1)n1nc(NCc2ccccc2)nc1NCc1ccccc1`, the activation was -0.21%.

For `Cc1ccc(NC(=O)c2oc(=O)c3ccccc3c2-c2ccccc2)c(C)c1`, the activation is -0.2%.

For `COc1ccc2nc(Nc3nc(-c4ccncc4)cs3)sc2c1`, the activation is -0.22%.

On to `O=C(NCCCn1ccnc1)C(=O)c1cn(CC(=O)N2CCCCCC2)c2ccccc12`, for which the activation was -0.37%.

As to `O=c1c2ccccc2c(-c2ccccc2)nn1-c1ccccn1`, the activation is -0.18%.

Turning to `CCn1c(=O)c(=O)n(CC)c2cc(S(=O)(=O)N3CCc4ccccc43)ccc21`, the activation is -1.27%.

As for `Cc1cc(C)c(C#N)c(SCC(=O)Nc2ccccc2)n1`, the activation is 0.39%.

Consider `COc1ccc(N2CCN(C(=O)COc3ccc4c(C)cc(=O)oc4c3)CC2)cc1`, for which the activation is -0.38%.

For `N#Cc1c(NC(=O)c2ccc(N3CCOCC3)c([N+](=O)[O-])c2)sc2c1CCCC2`, the activation is 0.09%.

With `O=C(NNC(=O)C1CCN(c2ncccn2)CC1)c1ccccc1`, the activation was 3.9%.

In the case of `O=S(=O)(c1ccc(F)cc1)N1CCN(C(=S)NCc2ccco2)CC1`, the activation was -0.47%.

With `CCCCN1C(=O)/C(=C/C=C2/C=Cc3ccccc3N2CC)SC1=S`, the activation is 1.26%.

Consider `Cc1ccc(C(C)(C)C)c(OCCCCN2CCCC2)c1`, for which the activation was 0.04%.

For the compound `COn1c(-c2ccc(Cl)cc2Cl)nc2ncccc21`, the activation is 0.53%.

As for `COc1ccc(C(=O)Nc2sc(C)c(C)c2CN2CCOCC2)cc1`, the activation was -0.23%.

Turning to `CCOC(=O)NC(=O)C(=CNc1cccc(OC)c1)C(=O)NC(=O)OCC`, the activation was -0.29%.

Take `CNC(=O)C(=O)N/N=C/c1ccccn1`: the activation was 0.83%.

On to `CN(c1ccc2nc3ccccc3c(=O)n2n1)C1CCCCC1`, for which the activation was -0.26%.

On to `CN(/C(=N/S(=O)(=O)c1cccs1)c1ccccc1)c1ccc(O)cc1`, for which the activation is -0.71%.

With `O=C(NC1CCCCCC1)c1cccnc1Sc1ccc(Cl)cc1`, the activation is -0.04%.

For the compound `CCc1cccc(C)c1NC(=O)COC(=O)Cc1ccsc1`, the activation was -0.34%.

As to `Cc1c(NC(=S)NCc2ccc(F)cc2)cccc1[N+](=O)[O-]`, the activation was 0.02%.

Take `COc1ccc(S(=O)(=O)N/N=C\c2ccc(OC)c(COc3ccc(C)cc3[N+](=O)[O-])c2)cc1`: the activation is 0.79%.

For `CCOC(=O)c1c(C)[nH]c2c1-c1ccccc1C(=O)C2=O`, the activation is 89.8% (active).

On to `COc1ccc(CS(=O)/C(Cl)=C(/Cl)C(=O)Nc2ccc(OC)nc2)cc1` (stereo not drawn), for which the activation is 0.27%.

On to `O=C(CN1CCCCCC1)Nc1ccc(Br)cc1Br`, for which the activation was 0.33%.

Consider `CCC(NC(=O)c1ccccc1NC(=O)c1ccccc1)C(=O)NNC(=O)CSc1nc2ccccc2o1` (stereo not drawn), for which the activation was -0.15%.

For `COC(=O)/C(C#N)=C/c1occc1C`, the activation is -0.05%.

Consider `COc1ccc(CC(=O)N2N=C(C)CC2(O)C(F)(F)F)cc1` (stereo not drawn), for which the activation was -0.18%.

Take `CCOc1ccc(N(CC(=O)NC2CCCCCC2)S(=O)(=O)c2c(C)[nH]c(=O)[nH]c2=O)cc1`: the activation was -0.79%.

`Cc1ccc(CC(=O)Nc2ccc(OC(F)F)c(Cl)c2)cc1C`: the activation is 0.61%.

Regarding `COC(=O)c1ccccc1NC(=O)C1CC(=O)N(c2ccc(OC)cc2)C1` (stereo not drawn), the activation was -0.76%.

For `O=C(CN(C(=O)c1csnn1)c1cccc(F)c1)NCc1ccc(F)cc1`, the activation was 0.3%.

Take `C=C(C)CNC(=S)N/N=C/c1ccccc1OCC(=O)O`: the activation was -0.31%.

Take `COc1ccc(NC(=O)c2ccccc2[N+](=O)[O-])cc1OC`: the activation was 0.48%.

Regarding `O=C(Nc1ccc(Br)cn1)c1ccc([N+](=O)[O-])o1`, the activation is -1.5%.

As for `Cc1cc(C)c(C#N)c(N2CCC(C(N)=O)CC2)n1`, the activation was -1.8%.

On to `O=C(NN1C(=O)C2C3C=CC(C3)C2C1=O)c1ccco1` (stereo not drawn), for which the activation is -0.88%.

`COc1ccccc1CC(NC(C)=O)C(=O)NC1CCN(C(=O)Nc2ccccc2Cl)CC1` (stereo not drawn): the activation is -0.13%.

For `CCn1c(SCC(=O)N(C)C2CCS(=O)(=O)C2)nnc1-c1cccs1` (stereo not drawn), the activation was -1.15%.

Take `COC(=O)c1nc(NC(=O)c2ccc(C(C)(C)C)cc2)n[nH]1`: the activation is -0.33%.

As to `O=C(C1CCN(S(=O)(=O)c2ccc(Br)s2)CC1)N1CCN(C2CCCCC2)CC1`, the activation was 0.46%.

Turning to `CSCCNCc1cn(-c2ccc(F)cc2F)nc1-c1ccccc1C`, the activation was 0.48%.

As for `COC(=O)Cc1ccc(OCC(=O)Nc2ccc(OC(F)(F)F)cc2)cc1`, the activation is 0.09%.

Take `O=C1/C(=C\c2ccccc2Cl)SC(=S)N1CCC(=O)N1CCCc2ccccc21`: the activation was -0.64%.

For the compound `CC(C)Oc1ccc(/C=C(\NC(=O)/C=C/c2ccco2)C(=O)NCCc2nc3ccccc3[nH]2)cc1`, the activation is 0.27%.

As to `O=C(NN1C(=O)C2C3C=CC(O3)C2C1=O)c1ccccc1` (stereo not drawn), the activation is -0.16%.

For `COc1cc2c3c(c1)/C(=C1/SC(=S)NC1=O)C(=O)N3C(C)(C)C=C2C`, the activation is -0.69%.

As to `CN(C)c1ccc(/C=N/NC(=O)c2ccc(Cn3cc(Br)cn3)o2)cc1`, the activation is -0.04%.

On to `COCC(C)NC(=O)CSc1nc2nn(-c3ccccc3)c(=O)c-2c2n1CCCCC2` (stereo not drawn), for which the activation was -1.27%.

For the compound `CN(C)C(=O)c1ccc2c(c1)C1C3CCC(C3)C1C(c1ccccc1)N2` (stereo not drawn), the activation was -0.17%.

With `N=c1n(CCc2ccccc2)c2ccccc2n1Cc1ccccc1F`, the activation was -0.46%.

Consider `COc1ccc(C2NC(=S)NC3=C2CCc2ccccc23)cc1OC` (stereo not drawn), for which the activation was 0.96%.

Turning to `CCCn1c(N)c(C(=O)CSc2nc3ccccc3c(=O)n2-c2ccc(OC)cc2)c(=O)[nH]c1=O`, the activation was 0.00314%.

For `CC(C)c1nccn1S(=O)(=O)c1cc([N+](=O)[O-])ccc1Cl`, the activation is 1.71%.

On to `O=c1cc(-c2ccccc2)[nH]c2cc(F)ccc12`, for which the activation was -0.1%.

On to `COc1ccccc1N1CCN(CC(=O)NCCc2ccc(S(N)(=O)=O)cc2)CC1`, for which the activation was 0.00253%.

With `COc1ccc(OC)c(-c2csc(NC(=O)C3=NNC(=O)CC3)n2)c1`, the activation is -1.87%.

Regarding `COc1ccc(OCC(=O)Nc2cc(C)c(Cl)cc2OC)c([N+](=O)[O-])c1`, the activation was 0.12%.

Regarding `CC1CCN(S(=O)(=O)c2ccc3ncn(CC(=O)N(C)C4CCCCC4)c(=O)c3c2)CC1`, the activation is -2.09%.

As for `CCc1nc2ccccc2c(C(=O)OC2CCCCC2=O)c1C` (stereo not drawn), the activation was 0.11%.

Consider `CCOC(=O)C1(Cc2cccc(OC)c2)CCN(C(C)COC)CC1` (stereo not drawn), for which the activation was -0.66%.

Turning to `O=C(CSc1nnc(-c2ccncc2)o1)NCc1ccc(Cl)cc1`, the activation was -0.01%.

For `CC(C)(C)CN1CCNC(=O)C1CC(=O)NC1Cc2ccccc2C1` (stereo not drawn), the activation was -0.72%.

With `Cc1cccc(NC(=S)N(CCN(C)C)C(C)c2ccco2)c1` (stereo not drawn), the activation is 0.05%.

With `CC(C)(C)[C@H]1C=C(C(=O)NCc2ccccc2)O[C@@H](OCc2ccc(CO)cc2)C1`, the activation was -1.79%.

Take `CCC(C)(C)NC(=O)c1cc([N+](=O)[O-])ccc1N1CCCCC1`: the activation was -0.54%.

Consider `CCCn1nc(Oc2nc(NC(C)C)nc(N(C)C)n2)ccc1=O`, for which the activation is 0.03%.

As to `Nc1c(-c2ccc(F)cc2)cnc2ncnn12`, the activation was 1.8%.

`O=C(CN1CCN(C/C=C/c2ccccc2)CC1)Nc1ccc(F)cc1F`: the activation is -0.37%.

In the case of `O=C(CP(=O)(c1ccccc1)c1ccccc1)N1CCOCC1`, the activation was 0.42%.

Regarding `CC(=O)C1=C(C)NC2=C(C(=O)CC(C)(C)C2)C1C` (stereo not drawn), the activation is -0.01%.

As to `CN1C(=O)/C(=C/c2ccco2)SC1=Nc1cccc(C(=O)O)c1`, the activation is -0.55%.

Consider `Cc1cccc(-n2c(Cc3cc(=O)[nH]c(=O)[nH]3)nnc2SCC(=O)Nc2cccc(C(F)(F)F)c2)c1`, for which the activation was 0.37%.

Regarding `Cc1ccc(OCC(=O)NNC(=S)NCc2ccccc2)cc1`, the activation is 0.08%.

For the compound `CN(C)Cc1ccc(F)cc1Sc1cc(Cl)ccc1Cl`, the activation was -0.14%.

As for `CCOc1cc(CNn2c(C)nnc2SCC(=O)NC(C)(C)C)ccc1OCC(=O)NC(C)(C)C`, the activation is -0.27%.

For `CC1=NNC(=O)C1CCC(=O)N/N=C\c1ccc(Cl)c(Cl)c1` (stereo not drawn), the activation was -0.00164%.

With `Cc1ccc2nc(-c3ccccn3)cc(C(=O)Nc3ccc4c(c3)OCO4)c2c1`, the activation was 4.14%.

Regarding `Cc1ccccc1-n1nc(SCC(=O)O)sc1=S`, the activation was -0.13%.

Regarding `CC(=O)Nc1ccccc1C(=O)C(=O)Nc1ccc(F)cc1`, the activation is -3.37%.

`CN(C)/C=C/C(=O)c1cnc2sccn2c1=O`: the activation is 0.12%.
